Bioassay records from PubChem BioAssay.
Sa ugtP lethal: kills S. aureus RN4220 lacking UgtP; S. aureus RN4220 ugtP deletion, OD600 growth, 16 h; growth inhibition, % (no concentration beside the values); 330,000 compounds, 0.54% hits; in the data active = growth inhibition above about 68%;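 note: plate controls were untreated wells for no effect and antibiotic for full effect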
Mtb betalactam: beta-lactam sensitization of Mtb H37Rv; M. tuberculosis H37Rv growth with meropenem, percent inhibition; inhibition, % at 25 µM; 330,000 compounds, 0.27% hits; call rule not given here;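 note: growth measured after seven days incubation then overnight dye step; 0% = bacteria only wells and 100% = bacteria with antibiotic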
RN4220 kill: kills Staphylococcus aureus RN4220. S. aureus RN4220 growth, OD600, 16 h. inhibition, % (test concentration not listed). 330,000 compounds, 0.33% hits; in the data active = inhibition above about 85%;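 note: plate controls were untreated cells for no effect and reference antibiotic for full effect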
PriA SSB inh: blocks PriA binding to SSB C-terminal tail. AID 1272365. inhibition, % at 33 µM. AlphaScreen SSBct-PriA binding, biotinylated peptide. 430,000 compounds, 0.6% hits; in the data active = inhibition mostly above about 37%, no sharp cut-off; inactive = mostly below about 20%;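 note: plate controls were negative control peptide for no effect and reference peptide for full effect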
Mtb hypoxia rep: Mtb hypoxia fluorescent reporter inhibition; fluorescence inhibition, % (no concentration beside the values); M. tuberculosis hypoxia-regulated fluorescent reporter, fluorescence; 300,000 compounds, 0.1% hits; in the data active = fluorescence inhibition mostly above about 23%, no sharp cut-off; inactive = mostly below about 17%
Numbers without * were called inactive; nt = not tested or not shown; ! = a repeat was not active. Only some compounds are listed: those with a hit (about 1% of all), similar ones and a draw of the others.

SMILES	Sa ugtP lethal	Mtb betalactam	RN4220 kill	PriA SSB inh	Mtb hypoxia rep
Cc1ccnc(Nc2ccc(NCCNC(=O)Nc3ccc(F)c(Cl)c3)nn2)c1	nt	nt	nt	96*	nt
O=C(O)c1cccn2ccnc12	nt	nt	nt	48*	nt
O=C(NCCN1CCn2cc(OCc3ccccc3)c(=O)cc2C1=O)c1ccccc1	nt	nt	nt	-4	nt
CN(C)c1ccc(/C=C(\C#N)c2nc3ccccc3n2C)cc1	nt	nt	nt	0	nt
CCOC(=O)c1c(C)oc2c1c(C(c1ccccc1)N1CCOCC1)c(O)c1ccccc12 (stereo not given)	89*	65	14	10	8
CO[C@@H](CNS(=O)(=O)c1cccc(Cl)c1C)c1ccccc1C	nt	nt	nt	-5	nt
CC(C)COC(=O)c1ccc2c(c1O)C(=O)c1ccccc1C2=O	93*	100	92*	10	5
CCCN1CCCc2cc(CCNS(=O)(=O)c3ccc(OC)c(Cl)c3)ccc21	nt	nt	nt	44*	nt
CCN1/C(=C/C(C)=C/c2sc3ccccc3[n+]2CC)Sc2ccccc21	99*	99	100*	76	nt
c1ccc(-c2nc(NC3CCCCC3)c3ccccc3n2)nc1	nt	nt	nt	57*	nt
CCOc1ccc(NC(=O)Cn2cccc(-c3nc(-c4ccc(C)cc4)no3)c2=O)cc1	nt	nt	nt	0	nt
Clc1ccc(CSc2nnc(-c3ccccn3)n2Cc2ccco2)c(Cl)c1	-4	4	0	49*	8
O=C(NCCn1ncc2c(=O)n(Cc3ccccc3)cnc21)c1ccc(-c2ccccc2)cc1	nt	nt	nt	-23	nt
COP(=O)(OC)c1nc(-c2ccc(C)cc2)oc1N1CCCCC1	1	7	2	51*	3
COC(=O)Cc1cc(=O)n(-c2nc3ccccc3[nH]2)[nH]1	-14	-5	15	75*	-3
O=C(NN=Cc1ccc([N+](=O)[O-])o1)c1cc2ccccc2o1	31	nt	24	nt	nt
O=C(O)c1ccc(C(=O)Nc2ccccc2C(F)(F)F)c(C(=O)O)c1	nt	nt	nt	5	nt
COc1ccc(Nc2nc(-c3cccs3)nc3ccccc23)cc1	95*	50	11	-40	-3
O=C(Nc1ccc(OC(F)F)c(Cl)c1)Nc1ccc2c(c1)OCO2	-41	10	-4	-10	-11
CCn1cc(C(=O)O)c(=O)c2cc(F)c(N3CCN(C(=S)Nc4ccc(OC)cc4)CC3)cc21	79	98	80	0	13
CC(C)C[C@@H]1CN=C(N)N1C[C@@H]1CCCN1C[C@H](C)N1C[C@@H](Cc2ccccc2)N(CCc2ccc(Cl)c(Cl)c2)C1=N	nt	100	nt	-3	nt
Cc1c(CCOC(=O)C2C3CC4CC(C3)CC2C4)sc[n+]1CC(=O)c1ccc(Br)cc1 (stereo not given)	-14	2	92*!	19	13
CC(=O)OCC1=C(C(=O)O)N2C(=O)C(NC(=O)CCn3nc(C(F)(F)F)c(Br)c3C3CC3)C2SC1 (stereo not given)	100*	0	100*	-14	nt
COc1cc(O)c(C(CCN2CCCC2)c2ccc3c(c2)OCO3)c(OC)c1 (stereo not given)	3	-3	2	-24	8
CC(=O)N1CCc2c(sc(NC(=O)Cc3ccc(F)cc3)c2C(N)=O)C1	11	8	6	0	0
SMILES	Sa ugtP lethal	Mtb betalactam	RN4220 kill	PriA SSB inh	Mtb hypoxia rep
CC(C)NC(=O)c1ccc2c(=O)n(Cc3ccccc3)c3nnc(SCC#N)n3c2c1	nt	nt	nt	-9	nt
Cc1nc(SCc2ccccc2)[nH]c(=O)c1CC(=O)NCCC1=CCCCC1	nt	nt	nt	-10	nt
O=C(Cc1csc(Nc2ccccc2)n1)N1CCN(Cc2ccc3c(c2)OCO3)CC1	nt	nt	nt	2	nt
CCN(CC)C(=O)CSc1nnc2nnc3cc(OC)ccc3n12	2	nt	5	-6	66*
Cc1ccc2ccc3cccc4ccc1c2c34	100*	63	-8	-10	16
CCC(C)C1CN(C(C)CN2CCCC2CN2C(N)=NCC2Cc2ccccc2)C(=N)N1CCc1ccc(Cl)c(Cl)c1 (stereo not given)	98*	nt	100*	nt	nt
O=C(Nc1ccc(C(F)(F)F)cc1[N+](=O)[O-])c1ccccc1	nt	nt	nt	68	nt
Cc1nc(Nc2ccc(Cl)cc2Cl)sc1C(=O)Nc1ccccc1	-28	95	8	7	-20
COC(=O)C1=C(C(=O)OC)C(c2cccs2)c2sc(=O)[nH]c2S1 (stereo not given)	nt	nt	nt	-14	nt
O=C(O)C1CCC(Cn2c(SCC(=O)N3CCCc4ccccc43)nc3ccsc3c2=O)CC1 (stereo not given)	nt	nt	nt	-1	nt
O=C(Nc1ccc(CN2CCN(c3ccccn3)CC2)cc1)Nc1ccc2c(c1)OCO2	nt	nt	nt	50*	nt
O=C1Nc2ccccc2/C1=C/C(=O)c1cccs1	94*	100	98	-4	nt
O=C(NC[C@H]1CCCN(c2nccs2)C1)c1ccc(Br)o1	nt	nt	nt	-5	nt
Cc1ccc(-c2c(C(=O)O)c(C(=O)O)c3n2CSC3)cc1	7	-2	-7	73*	15
CC[C@H](C)NC(=O)Cc1csc(NC(=O)Nc2ccc(C)cc2)n1	nt	nt	nt	-15	nt
O=c1c2nncn2c2cc(C(F)(F)F)ccc2n1CCNc1ncc(C(F)(F)F)cc1Cl	4	-1	-1	-3	12
O=C1c2ccccc2-c2cccc(NS(=O)(=O)c3ccc(C(F)(F)F)cc3)c21	97*	-12	97*	-3	6
Cc1cc2c(=O)n(C)c(SCC(=O)NCCc3ccccc3)nc2s1	nt	nt	nt	-14	nt
CC(C)CC1CN=C(N)N1CC1CCCN1CC(C)N1CC(Cc2ccccc2)N(CCc2ccc(Cl)c(Cl)c2)C1=N (stereo not given)	101*	nt	101*	nt	91*
CCOc1ccc(-c2csc(SCc3ccc(C(=O)NCc4ccccn4)o3)n2)cc1	nt	nt	nt	14*	nt
CCc1c(C)nc2n(c1=O)C[C@H](C(=O)Nc1ccc3c(c1)OCCO3)CS2	nt	nt	nt	-13	nt
COc1ccc(Cl)cc1C(=O)NCC#CCOc1ccc2c(c1)OCO2	nt	nt	nt	2	nt
CCc1ccc2oc(-c3ccc(OC)cc3)cc(=Nc3c(C)n(C)n(-c4ccccc4)c3=O)c2c1	0	99	1	44*	25
CCCN1CCCc2cc(CCNS(=O)(=O)c3ccc(C)c(C)c3)ccc21	nt	nt	nt	61*	nt
O=[N+]([O-])c1ccccc1N=Nc1ccc(O)cc1	-14	56	8	43*	-2
SMILES	Sa ugtP lethal	Mtb betalactam	RN4220 kill	PriA SSB inh	Mtb hypoxia rep
Cn1nc(C(=O)OCC(=O)NCc2ccc(Cl)cc2)c2ccccc2c1=O	4	-8	4	-12	31*
O=C(c1cnn2c1OCCC2)N1CCN(C(=O)[C@@H]2CCCO2)CC1	nt	nt	nt	-12	nt
O=C(c1cncc(Br)c1)N1CCN(CCn2ccnc2)CC1	nt	nt	nt	-2	nt
CC(=O)c1cccc(NC(=O)CSc2ccc(-c3ccccn3)nn2)c1	6	100	-1	48*!	10
CCCCCCCCCCCCCCCC[n+]1ccc(C=NO)cc1	101*	nt	101*	-4	12
CCN(CC)C(=O)c1ccc2c(c1)C1C(Cl)C(Sc3ccccc3[N+](=O)[O-])CC1C(C(=O)O)N2 (stereo not given)	-10	18	-4	64*	-3
CS(=O)(=O)c1ccc(C(=O)Nc2nnc(Cc3cccs3)o2)cc1	nt	nt	nt	64*	nt
CCOC(=O)c1c(NC(=O)c2ccco2)sc(C)c1-c1ccc(OC)cc1	nt	nt	nt	1	nt
COc1ccc(-c2sc(Nc3ccccc3)n[n+]2-c2ccc(F)cc2)c(C)c1C	-43	1	-3	42*	1
Cc1ccc(-n2c(C)cc(=O)cc2C)cc1	nt	nt	nt	-11	nt
O=C(O)c1cc(I)ccn1	nt	nt	nt	67*	nt
COc1ccc(S(=O)(=O)NCCc2ccc(N3CCCC3)cc2)cc1Cl	nt	nt	nt	12	nt
COc1ccc(S(=O)(=O)N=C2C=C(Nc3ccc(O)cc3)C(=O)c3ccccc32)cc1	nt	nt	nt	40*	nt
CN(CCO)C[C@H]1COCCN1C(=O)c1cc(C2CC2)on1	nt	nt	nt	-7	nt
CCOc1ccc(CCNC(=O)c2ccc(CS(=O)Cc3ccc(Cl)cc3)o2)cc1 (stereo not given)	95*	-5	-8	0	2
CCN(Cc1ccccc1)c1ccc([C@@H]2c3c(n(C)c(=O)n(C)c3=O)N=C3CC(C)(C)CC(=O)C32)cc1 (stereo not given in full)	nt	nt	nt	10	nt
